{
  "source": "PubChem BioAssay (NCI)",
  "note": "About 83,000 compounds went through this panel and 20% of them were active in at least one assay; those are over-represented in the sample as a whole.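 Activity criterion: percent growth below 10, measured after cells in 96-well plates were exposed to a single compound concentration for 48 hours.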 Values without a mark were called inactive. The source made the active and inactive calls.",
  "data": [
    {"test_system": "LOX IMVI melanoma", "assay": "NCI-60 one-dose screen, 48 h (100 = growth as untreated, 0 = no growth, -100 = all killed)", "details": "10 µM unless noted", "values": [
      {"smiles": "COc1ccc(-c2nn(-c3ccc(NC(=O)c4cc(C(F)(F)F)cc(C(F)(F)F)c4)cc3)cc2-c2ccncc2)cc1Cl", "growth": "46.4%"},
      {"smiles": "Cc1cccc(NCS(=O)(=O)O)c1", "growth": "95.2%"},
      {"smiles": "O=C(O)c1ccccc1C(=O)c1ccc(I)cc1", "growth": "91%"},
      {"smiles": "CC1(C)CC(=O)C2=C(C1)OC1=C(C(=O)CC(C)(C)C1)C2c1ccc(OCc2cn(-c3ccc(F)cc3F)nn2)cc1", "growth": "97.7%"},
      {"smiles": "CC(C)(CCN=C(N)Nc1ccccn1)c1ccc(C(F)(F)F)cc1", "growth": "5.15% (active)"},
      {"smiles": "CC(=O)c1cc2c(c(O)c1C)C(=O)C(=O)c1c(O)cccc1-2", "growth": "-49.2% (active)"},
      {"smiles": "O=C(Nc1ccc(F)cc1)Nc1ccc(Cl)c([N+](=O)[O-])c1", "growth": "9.41% (active)"},
      {"smiles": "C#C[C@H](O)/C=C/CCCCCCC#C[C@H](O)CC[C@@H](O)C#CCCCCCC/C=C/[C@@H](O)C#C", "growth": "-71.2% (active)"},
      {"smiles": "O=C(Nc1ccc(-n2cc(-c3ccncc3)c(-c3ccc(O)c(Cl)c3)n2)cc1)c1ccc(Cl)c(C(F)(F)F)c1", "growth": "-47.6% (active)"},
      {"smiles": "Cc1nccc2c3ccc(OCc4cn(Cc5ccc(Br)cc5)nn4)cc3n(CCCc3ccccc3)c12", "growth": "93.3%"},
      {"smiles": "NCC(=O)NS(=O)(=O)OC[C@H]1O[C@@H](n2cnc3c(N)ncnc32)[C@H](O)[C@@H]1O", "growth": "-45.6% (active)"},
      {"smiles": "C[C@H]1C=C(C[C@@H](O)CC#CC#CCCCCC[C@@H](O)[C@H]2CCC(=O)O2)C(=O)O1", "growth": "92.6%"},
      {"smiles": "CN1CCN(C(=O)/C=C/c2ccc([N+](=O)[O-])o2)CC1", "growth": "66.7%"},
      {"smiles": "OCc1cnccc1NC12CC3CC(CC(C3)C1)C2", "growth": "96.7%"},
      {"smiles": "Nc1nccc(=S)[nH]1", "growth": "100%"},
      {"smiles": "COc1cc(C(=O)N2CCN(C(=O)c3cc(OC)c(OCc4ccccc4)cc3N)CC2)c(N)cc1OCc1ccccc1", "growth": "108%"},
      {"smiles": "C[C@@H]1CC2C3C[C@H](F)C4=CC(=O)C=C[C@]4(C)[C@@]3(F)[C@@H](O)C[C@]2(C)[C@@]1(O)C(=O)CO", "note": "(stereo not given in full)", "growth": "92.1%"},
      {"smiles": "CCCCCn1ncc(-c2c(O)c(O)cc3c(O)c(-c4c(C)cc5c(-c6cnn(CCCCC)n6)c(O)c(O)cc5c4O)c(C)cc23)n1", "growth": "-40.7% (active)"},
      {"smiles": "COc1ccc(NC(=O)COCCOCCNC[C@@H]2C(=O)O[C@H]3[C@H]2CC/C(COC(=O)OC/C2=C/CC[C@@]4(C)O[C@H]4[C@H]4OC(=O)[C@@H](CN(C)C)[C@@H]4CC2)=C\\CC[C@@]2(C)O[C@@H]32)c(O)c1C(N)=O", "growth": "35.1%"},
      {"smiles": "Cc1cc(C)c(O)c(C(=O)CC(Br)C(=O)O)c1", "note": "(stereo not given)", "growth": "93.1%"},
      {"smiles": "COc1ccc(-c2[nH]c3ccccc3c2/C=C(\\C#N)S(=O)(=O)c2ccccc2)cc1", "growth": "28.5%"},
      {"smiles": "NC(=NCCCOc1ccc(F)cc1)Nc1ccc(Cl)c(Cl)c1", "growth": "55.9%"},
      {"smiles": "O=C(N/N=C/c1ccccc1O)c1ccccc1O", "growth": "12.8%"},
      {"smiles": "NC(=S)NNC1CCCCC1", "growth": "97.6%"},
      {"smiles": "CCN1CCN(Cc2ccc(NC(=O)Nc3cccc(-n4ccc5c(NC(=O)c6ccccc6)nccc54)c3)cc2C(F)(F)F)CC1", "growth": "85%"},
      {"smiles": "CN(C)c1ccc(/C=c2\\s/c(=C\\C(=O)C(C)(C)C)[nH]c2=O)cc1", "growth": "87.1%"}
    ]},
    {"test_system": "SK-MEL-28 melanoma", "assay": "NCI-60 one-dose screen, 48 h (100 = growth as untreated, 0 = no growth, -100 = all killed)", "details": "10 µM unless noted", "values": [
      {"smiles": "CCCCC(=O)Nc1nc2ccc(SCCC)cc2s1", "growth": "64.8%"},
      {"smiles": "CC(C)(C)C(=O)/C=c1/[nH]c(=O)/c(=C/c2ccccc2O)s1", "growth": "69.6%"},
      {"smiles": "CC[C@@]1(O)C(=O)OCc2c1cc1n(c2=O)Cc2c-1nc1ccccc1c2/C=N/OC(C)(C)C", "growth": "14.3%"},
      {"smiles": "COc1ccc(OC)c(NCC(=O)n2nc(/C=C\\c3ccc(O)c(OC)c3)cc2/C=C\\c2ccc(O)c(OC)c2)c1", "growth": "21.2%"},
      {"smiles": "O=C1OC(=O)C2C3CC(c4ccccc43)C12", "note": "(stereo not given)", "growth": "116%"},
      {"smiles": "COc1ccc2c(c1)OC(N)=C(C#N)C2c1ccc(F)cc1", "note": "(stereo not given)", "growth": "65%"},
      {"smiles": "S=C=NP1(N=C=S)=NP(N=C=S)(N=C=S)=NP(N=C=S)(N=C=S)=NP(N=C=S)(N=C=S)=N1", "note": "(stereo not given)", "growth": "107%"},
      {"smiles": "COc1cc(-c2nc(N)n(CC(=O)Nc3ccc(/C(C)=N\\O)cc3)n2)cc(OC)c1OC", "growth": "94.2%"},
      {"smiles": "COc1cc2ncnc(Oc3ccc(NC(=O)Nc4ccc(CN5CCOCC5)c(C(F)(F)F)c4)c4ccccc34)c2cc1OC", "growth": "2.47% (active)"},
      {"smiles": "COc1ccc(-c2c(C#N)cnc(N)c2-c2nc3cc(C)c(C)cc3[nH]2)cc1", "growth": "77%"},
      {"smiles": "c1ccc(CNCCN(CCNCc2ccccn2)Cc2ccc3ccccc3c2)nc1", "growth": "5% (active)"},
      {"smiles": "C=C1C(=O)O[C@H]2[C@H]1CC/C(C(=O)Nc1ccc(OC)c(C(N)=O)c1O)=C\\CC[C@@]1(C)O[C@@H]21", "growth": "52.9%"},
      {"smiles": "Cc1ccc2oc(=O)cc(C3C(C#N)=C(N)Oc4c3ccc3ccccc43)c2c1", "note": "(stereo not given)", "growth": "86.2%"},
      {"smiles": "COc1ccc(-c2nn(-c3ccc(NC(=O)c4cc(C(F)(F)F)cc(C(F)(F)F)c4)cc3)cc2-c2ccncc2)cc1Cl", "growth": "79.9%"},
      {"smiles": "Cc1cccc(NCS(=O)(=O)O)c1", "growth": "113%"},
      {"smiles": "O=C(O)c1ccccc1C(=O)c1ccc(I)cc1", "growth": "107%"},
      {"smiles": "CC1(C)CC(=O)C2=C(C1)OC1=C(C(=O)CC(C)(C)C1)C2c1ccc(OCc2cn(-c3ccc(F)cc3F)nn2)cc1", "growth": "103%"},
      {"smiles": "CC(C)(CCN=C(N)Nc1ccccn1)c1ccc(C(F)(F)F)cc1", "growth": "-30.9% (active)"},
      {"smiles": "CC(=O)c1cc2c(c(O)c1C)C(=O)C(=O)c1c(O)cccc1-2", "growth": "-87.2% (active)"},
      {"smiles": "O=C(Nc1ccc(F)cc1)Nc1ccc(Cl)c([N+](=O)[O-])c1", "growth": "22.6%"},
      {"smiles": "C#C[C@H](O)/C=C/CCCCCCC#C[C@H](O)CC[C@@H](O)C#CCCCCCC/C=C/[C@@H](O)C#C", "growth": "101%"},
      {"smiles": "O=C(Nc1ccc(-n2cc(-c3ccncc3)c(-c3ccc(O)c(Cl)c3)n2)cc1)c1ccc(Cl)c(C(F)(F)F)c1", "growth": "44.3%"},
      {"smiles": "Cc1nccc2c3ccc(OCc4cn(Cc5ccc(Br)cc5)nn4)cc3n(CCCc3ccccc3)c12", "growth": "99.4%"},
      {"smiles": "NCC(=O)NS(=O)(=O)OC[C@H]1O[C@@H](n2cnc3c(N)ncnc32)[C@H](O)[C@@H]1O", "growth": "8.36% (active)"},
      {"smiles": "C[C@H]1C=C(C[C@@H](O)CC#CC#CCCCCC[C@@H](O)[C@H]2CCC(=O)O2)C(=O)O1", "growth": "123%"},
      {"smiles": "CN1CCN(C(=O)/C=C/c2ccc([N+](=O)[O-])o2)CC1", "growth": "35.8%"},
      {"smiles": "OCc1cnccc1NC12CC3CC(CC(C3)C1)C2", "growth": "105%"},
      {"smiles": "Nc1nccc(=S)[nH]1", "growth": "106%"},
      {"smiles": "COc1cc(C(=O)N2CCN(C(=O)c3cc(OC)c(OCc4ccccc4)cc3N)CC2)c(N)cc1OCc1ccccc1", "growth": "123%"},
      {"smiles": "C[C@@H]1CC2C3C[C@H](F)C4=CC(=O)C=C[C@]4(C)[C@@]3(F)[C@@H](O)C[C@]2(C)[C@@]1(O)C(=O)CO", "note": "(stereo not given in full)", "growth": "108%"},
      {"smiles": "CCCCCn1ncc(-c2c(O)c(O)cc3c(O)c(-c4c(C)cc5c(-c6cnn(CCCCC)n6)c(O)c(O)cc5c4O)c(C)cc23)n1", "growth": "25.9%"},
      {"smiles": "COc1ccc(NC(=O)COCCOCCNC[C@@H]2C(=O)O[C@H]3[C@H]2CC/C(COC(=O)OC/C2=C/CC[C@@]4(C)O[C@H]4[C@H]4OC(=O)[C@@H](CN(C)C)[C@@H]4CC2)=C\\CC[C@@]2(C)O[C@@H]32)c(O)c1C(N)=O", "growth": "-6.54% (active)"},
      {"smiles": "Cc1cc(C)c(O)c(C(=O)CC(Br)C(=O)O)c1", "note": "(stereo not given)", "growth": "101%"},
      {"smiles": "COc1ccc(-c2[nH]c3ccccc3c2/C=C(\\C#N)S(=O)(=O)c2ccccc2)cc1", "growth": "54.2%"},
      {"smiles": "NC(=NCCCOc1ccc(F)cc1)Nc1ccc(Cl)c(Cl)c1", "growth": "94.3%"},
      {"smiles": "O=C(N/N=C/c1ccccc1O)c1ccccc1O", "growth": "46.9%"},
      {"smiles": "NC(=S)NNC1CCCCC1", "growth": "111%"},
      {"smiles": "CCN1CCN(Cc2ccc(NC(=O)Nc3cccc(-n4ccc5c(NC(=O)c6ccccc6)nccc54)c3)cc2C(F)(F)F)CC1", "growth": "82.8%"},
      {"smiles": "CN(C)c1ccc(/C=c2\\s/c(=C\\C(=O)C(C)(C)C)[nH]c2=O)cc1", "growth": "104%"}
    ]}
  ]
}
